Drawing on PubChem BioAssay, this text covers viability for 39 compounds.

The first experiment can be described thus: MRP1 drug-resistance reversers in H69AR cells – cell-based, doxorubicin co-treatment, pilot screen (AID 601). Particulars: H69AR cells + 2 uM doxorubicin, CellTiter-Glo, 72 h; measured here: viability with 2 uM doxorubicin; at 10 µM; stronger effect = lower value.
As to `CCSc1nc2ccccc2n1CCC(=O)O`, the viability is 93.4%.

Take `C=CCN(CC=C)C(=O)CN1C(=O)c2ccccc2C1=O`: the viability is 92.1%.

As for `CCOC(=O)N1CCN(CC(=O)Nc2c(C(=O)OC)[nH]c3cccc(Cl)c23)CC1`, the viability is 87.8%.

As for `CC(=O)Nc1ccc(NC(=O)C(C)Oc2ccccc2F)cc1` (stereo not drawn), the viability was determined as 84%.

Regarding `CCCCC(=O)Nc1c(O)c2ccccc2[nH]c1=O`, the viability was determined as 101%.

Take `O=C(Cc1ccc(Br)cc1)N1CCCCCC1`: the viability came out at 89.6%.

On to `CC1=C(C(=O)NCc2ccccn2)C2(CCC(C)CC2)OC1=O` (stereo not drawn), for which the viability worked out at 89.7%.

Turning to `Cc1nc(C)c(C(=O)Nc2ccc(Oc3ccccc3)cc2)o1`, the viability is 79.4%.

As for `Cc1ccc2c(c1)sc1ncc(NC(=O)c3ccccc3)c(=O)n12`, the viability came to 88.3%.

As for `Cc1ccc2cc(CN(CC(C)C)C(=O)C3CCCO3)c(=O)[nH]c2c1` (stereo not drawn), the viability is 96.8%.

With `O=C(NCC1CCCO1)c1cccc(N2C(=O)C3C4C=CC(C4)C3C2=O)c1` (stereo not drawn), the viability stood at 89.8%.

As to `CCOC(=O)c1sc2nc3c(cc2c1N)COC(C)(C)C3`, the viability was 94.5%.

Take `CCCCn1c(SCC(=O)NCc2ccccc2)nc2ccc(N3CCOCC3)cc2c1=O`: the viability amounted to 79.8%.

Take `Cc1ccccc1-c1nc(CS(=O)(=O)CC(=O)N(C)C2CCCCC2)c(C)o1`: the viability came out at 92.2%.

For the compound `COC1CCCCC1NS(=O)(=O)c1ccccc1` (stereo not drawn), the viability stood at 96.2%.

As for `O=C(CSc1nc2ccccc2nc1SCC(=O)N1CCOCC1)N1CCOCC1`, the viability was determined as 94.5%.

Turning to `Cc1ccccc1-c1nc(CS(=O)(=O)CC(=O)NCc2ccccc2)c(C)o1`, the viability stood at 90.4%.

`Cc1ccc(S(=O)(=O)N2CCN(C(=O)CN3CCOCC3)C2C(C)C)cc1` (stereo not drawn): the viability came out at 94.5%.

Consider `CC(CN1CCCCC1)OC(=O)c1ccc2c(c1)OCO2` (stereo not drawn), for which the viability was 86.8%.

Regarding `CCOC(=O)N1CCN(C(=O)CN(C)S(=O)(=O)c2ccc(OC)c(OC)c2)CC1`, the viability is 88.3%.

Take `CC1(C)CC(=O)CC(C)(C)N1OC(=O)c1ccccn1`: the viability came to 93.6%.

In the case of `Cc1cccc(NC(=O)CC2NC3CCCCC3NC2=O)c1` (stereo not drawn), the viability was 90.7%.

As to `O=C(CS(=O)(=O)c1cn(Cc2ccc(Cl)cc2)c2ccccc12)N1CCOCC1`, the viability is 88.6%.

Take `Cc1cccc(-n2ncc3c(N)ncnc32)c1`: the viability was found to be 80.6%.

For `O=C(CN1CCN(c2nc(-c3ccccc3)cs2)CC1)Nc1ccc2c(c1)OCO2`, the viability was 95.5%.

As to `CCC12CN3CC(CC)(CN(C1)C3c1ccc(OC(C)C)cc1)C2=O` (stereo not drawn), the viability was found to be 94.6%.

Turning to `Cc1c(/C(O)=C2/C(=O)C(=O)N(CCN3CCOCC3)C2c2cccs2)cnn1-c1ccccc1` (stereo not drawn), the viability amounted to 95%.

On to `c1cc2c(cc1C1=Nn3c(nnc3C3CCCCC3)SC1)OCO2`, for which the viability was 77.3%.

In the case of `COc1ccc(CNC(=O)C(c2ccco2)N(Cc2cccs2)C(=O)Cc2cccs2)cc1` (stereo not drawn), the viability worked out at 64.3%.

`Cc1cccc(NC(=O)c2cc3ccccc3o2)c1`: the viability was found to be 78.1%.

Consider `COc1ccc(S(=O)(=O)NCCOc2ccccc2)cc1OC`, for which the viability was 94.1%.

`Cc1nc(SC2C=CS(=O)(=O)C2)n[nH]1` (stereo not drawn): the viability turned out to be 100%.

In the case of `O=C1c2ccccc2C(Nc2ccc3nc(-c4cccnc4)[nH]c3c2)N1Cc1ccco1` (stereo not drawn), the viability was 81.1%.

For `Cc1ccc(NC(=O)CSc2nnc(CCCCCNC(=O)OC(C)(C)C)o2)c(C)c1`, the viability was 91.4%.

In the case of `O=S(=O)(NCC1CCCO1)c1ccc(S(=O)(=O)N2CCc3ccccc3C2)cc1` (stereo not drawn), the viability amounted to 89.8%.

For `COC(=O)c1ccc(C(=O)OC)c(NC(=O)Nc2ccc3c(c2)OCO3)c1`, the viability is 95.4%.

Turning to `CCN(CC(=O)NCc1cccs1)C(=O)c1cc(S(=O)(=O)N2CCOCC2)ccc1C`, the viability is 88.3%.

With `COc1ccc(-c2c3c(=O)n(C)c(=O)n(C)c3cn2-c2cccc(OC)c2)cc1`, the viability stood at 93.2%.

Consider `CCOC(=O)CCC(=O)Nc1ccc(S(=O)(=O)N2CCCC2)cc1`, for which the viability amounted to 96.3%.

The experiment is the same for the next values; noted with them: H69AR cells, CellTiter-Glo, 72 h; compound alone cytotoxicity; at 10 µM.
In the case of `CCSc1nc2ccccc2n1CCC(=O)O`, the viability is 109%.

In the case of `C=CCN(CC=C)C(=O)CN1C(=O)c2ccccc2C1=O`, the viability is 92.2%.

As to `CCOC(=O)N1CCN(CC(=O)Nc2c(C(=O)OC)[nH]c3cccc(Cl)c23)CC1`, the viability was found to be 86.6%.

As to `CC(=O)Nc1ccc(NC(=O)C(C)Oc2ccccc2F)cc1` (stereo not drawn), the viability amounted to 103%.

With `CCCCC(=O)Nc1c(O)c2ccccc2[nH]c1=O`, the viability stood at 98.3%.

Turning to `O=C(Cc1ccc(Br)cc1)N1CCCCCC1`, the viability stood at 97.9%.

For `CC1=C(C(=O)NCc2ccccn2)C2(CCC(C)CC2)OC1=O` (stereo not drawn), the viability worked out at 89.4%.

On to `Cc1nc(C)c(C(=O)Nc2ccc(Oc3ccccc3)cc2)o1`, for which the viability stood at 103%.

`Cc1ccc2c(c1)sc1ncc(NC(=O)c3ccccc3)c(=O)n12`: the viability turned out to be 91.7%.

`Cc1ccc2cc(CN(CC(C)C)C(=O)C3CCCO3)c(=O)[nH]c2c1` (stereo not drawn): the viability turned out to be 102%.

Consider `O=C(NCC1CCCO1)c1cccc(N2C(=O)C3C4C=CC(C4)C3C2=O)c1` (stereo not drawn), for which the viability turned out to be 100%.

As for `CCOC(=O)c1sc2nc3c(cc2c1N)COC(C)(C)C3`, the viability was determined as 98.4%.

`CCCCn1c(SCC(=O)NCc2ccccc2)nc2ccc(N3CCOCC3)cc2c1=O`: the viability came out at 74%.

As for `Cc1ccccc1-c1nc(CS(=O)(=O)CC(=O)N(C)C2CCCCC2)c(C)o1`, the viability was found to be 92.7%.

Consider `COC1CCCCC1NS(=O)(=O)c1ccccc1` (stereo not drawn), for which the viability came out at 97.7%.

Take `O=C(CSc1nc2ccccc2nc1SCC(=O)N1CCOCC1)N1CCOCC1`: the viability came to 95.7%.

For the compound `Cc1ccccc1-c1nc(CS(=O)(=O)CC(=O)NCc2ccccc2)c(C)o1`, the viability was determined as 96.5%.

On to `Cc1ccc(S(=O)(=O)N2CCN(C(=O)CN3CCOCC3)C2C(C)C)cc1` (stereo not drawn), for which the viability is 104%.

On to `CC(CN1CCCCC1)OC(=O)c1ccc2c(c1)OCO2` (stereo not drawn), for which the viability amounted to 94.1%.

For `CCOC(=O)N1CCN(C(=O)CN(C)S(=O)(=O)c2ccc(OC)c(OC)c2)CC1`, the viability is 91.5%.

With `CC1(C)CC(=O)CC(C)(C)N1OC(=O)c1ccccn1`, the viability stood at 102%.

With `Cc1cccc(NC(=O)CC2NC3CCCCC3NC2=O)c1` (stereo not drawn), the viability was 93.6%.

Take `O=C(CS(=O)(=O)c1cn(Cc2ccc(Cl)cc2)c2ccccc12)N1CCOCC1`: the viability came to 97%.

In the case of `Cc1cccc(-n2ncc3c(N)ncnc32)c1`, the viability worked out at 98.3%.

As to `O=C(CN1CCN(c2nc(-c3ccccc3)cs2)CC1)Nc1ccc2c(c1)OCO2`, the viability is 101%.

With `CCC12CN3CC(CC)(CN(C1)C3c1ccc(OC(C)C)cc1)C2=O` (stereo not drawn), the viability was found to be 105%.

For `Cc1c(/C(O)=C2/C(=O)C(=O)N(CCN3CCOCC3)C2c2cccs2)cnn1-c1ccccc1` (stereo not drawn), the viability was found to be 96.2%.

For the compound `c1cc2c(cc1C1=Nn3c(nnc3C3CCCCC3)SC1)OCO2`, the viability stood at 9.93%.

On to `COc1ccc(CNC(=O)C(c2ccco2)N(Cc2cccs2)C(=O)Cc2cccs2)cc1` (stereo not drawn), for which the viability stood at 72.5%.

As for `Cc1cccc(NC(=O)c2cc3ccccc3o2)c1`, the viability was 86.3%.

In the case of `COc1ccc(S(=O)(=O)NCCOc2ccccc2)cc1OC`, the viability came to 91.5%.

Consider `Cc1nc(SC2C=CS(=O)(=O)C2)n[nH]1` (stereo not drawn), for which the viability was found to be 86.3%.

With `O=C1c2ccccc2C(Nc2ccc3nc(-c4cccnc4)[nH]c3c2)N1Cc1ccco1` (stereo not drawn), the viability came to 91.2%.

Regarding `Cc1ccc(NC(=O)CSc2nnc(CCCCCNC(=O)OC(C)(C)C)o2)c(C)c1`, the viability was 93.2%.

For `O=S(=O)(NCC1CCCO1)c1ccc(S(=O)(=O)N2CCc3ccccc3C2)cc1` (stereo not drawn), the viability came out at 94.8%.

`COC(=O)c1ccc(C(=O)OC)c(NC(=O)Nc2ccc3c(c2)OCO3)c1`: the viability worked out at 92.7%.

Consider `CCN(CC(=O)NCc1cccs1)C(=O)c1cc(S(=O)(=O)N2CCOCC2)ccc1C`, for which the viability came out at 87.7%.

With `COc1ccc(-c2c3c(=O)n(C)c(=O)n(C)c3cn2-c2cccc(OC)c2)cc1`, the viability is 89.7%.

`CCOC(=O)CCC(=O)Nc1ccc(S(=O)(=O)N2CCCC2)cc1`: the viability was 102%.
